Each structure is given as a SMILES string. Values joined by “and” are separate entries in the source; they are usually repeats but may differ in a detail not shown here. Identical values can stand only once. Results filed as inconclusive are left out. Where a call stands in place of a potency, no number is given. Some structures have more than one record in an assay (separate samples or runs), and their calls can disagree. Active and inactive are the calls of the source. Calls follow the shape of the dose curve; as a rule, active = well fitted cell-killing curve with a large enough effect in the repeat runs; inconclusive = weak or mixed curves, or effect the other way; inactive = no such curve, though single readings can be large or run the other way.
Potency is read from the fitted curve at half-maximal effect.

The experiment in a line: qHTS assay for identifying genotoxic compounds that show differential cytotoxicity against isogenic chicken DT40 cell lines with known DNA damage response pathways - Rev3 mutant cell line (AID 743014). Also: nearly all actives have a fitted effect of over 55% in size. The following applies: chicken DT40 Rev3-/- viability, CellTiter-Glo, 40 h; series mostly up to 68.4 µM; activity, negative = cytotoxicity: at the top concentration. The text has this:
National Center for Advancing Translational Sciences [NCATS]
NIH Chemical Genomics Center [NCGC]
U.S. Environmental Protection Agency [EPA]
National Institutes of Environmental Health Sciences [NIEHS]
National Toxicology Program [NTP]
U.S. Food and Drug Administration [FDA]
DNA repair pathways play a critical role in cellular homeostasis by repairing DNA damage induced by endogenous processes and xenobiotics. Isogenic chicken DT40 cell lines deficient in different DNA repair pathways can be used to identify genotoxic compounds and aid in characterizing the nature of the DNA damage induced. Two DNA repair-deficient cell lines with disrupted genes, Rad54/Ku70 or Rev3, were used to screen the Tox21 10K compound library. Possible genotoxicity was based on the presence of a significant increase in cytotoxicity in one or more of the DNA repair-deficient cell lines compared to that observed in the parental DNA repair-proficient cell line. CellTiter Glo viability assay (Promega, Madison, WI) was used to measure cell viability in these cells after compound treatment. This assay includes the data from the Rev3 mutant cell line.
Tox21 Assay Protocol Summary:
300 DT40 mutant cells in 5 uL/well were dispensed into white, solid-bottom 1536-well plates using a Multidrop Combi (ThermoFisher Scientific, Waltham, MA) dispenser. After the assay plates were incubated at 37 C/5% CO2 for approximately 0.5 hour, 23 nL of compounds dissolved in DMSO, positive controls or DMSO only was transferred into the assay plate by a pintool work station (Kalypsys, San Diego, CA). The assay plates were incubated at 37 C/5% CO2 for 40 hours. After 5 uL per well of CellTiter-Glo reagent was added into each well of the assay plates, the plates were incubated for 30 min at room temperature and the luminescence intensity of the plates was measured using a ViewLux (PerkinElmer, Shelton, CT) plate reader.
(Quantitative high-throughput screening tests each substance at several concentrations.)
For the compound `O=S(=O)(O)c1ccc(N=Nc2c(O)ccc3cc(S(=O)(=O)O)ccc23)cc1`, the Potency result was “inactive”.

Consider `CC(=O)c1ccc(O)cc1`, for which the Potency entry was “inactive”.

For `CC(=O)OC1CC(C)OC(C)O1` (stereo not given), the Potency entry was “inactive”.

On to `Nc1ccc(Cl)c(N)c1`, for which the “activity, negative = cytotoxicity” value is -27.9% (inactive).

Take `CN(C)CCOC(=O)COc1ccc(Cl)cc1`: the “activity, negative = cytotoxicity” value was -9.35% (inactive).

In the case of `COc1ccccc1OCC(O)CO` (stereo not given), the Potency entry is “inactive”.

Consider `CCCCC(C=O)CC` (stereo not given), for which the Potency entry was “inactive”.

For the compound `C=CCCCCCCCCC(=O)O`, the Potency entry was “inactive”.

Take `N#Cc1ccccc1`: the Potency entry is “inactive”.

On to `c1ccc(Oc2ccccc2)cc1`, for which the Potency entry is “inactive”.

With `CCNc1ccccc1`, the Potency result is “inactive”.

As for `CNC(=O)Oc1ccc2c(c1)[C@]1(C)CCN(C)[C@@H]1N2C`, the Potency result is “inactive and 48.6 µM (active)”.

Turning to `C=CCc1ccc(OC)c(OC)c1`, the Potency result was “inactive”.

On to `O=C1CCCC1`, for which the Potency result was “inactive”.

In the case of `NCCNCCN`, the Potency result was “inactive and 68.6 µM (active)”.

With `C=CC(C)CCCC(C)(C)O` (stereo not given), the Potency result was “inactive and 61.1 µM (active)”.

Turning to `CCCOC(=O)c1ccccc1`, the Potency entry is “inactive”.

Take `CCCCCCO`: the “activity, negative = cytotoxicity” value is 6.02% (inactive).

Take `CCO[Si](CCCN)(OCC)OCC`: the Potency entry is “inactive”.

Turning to `COCCCN`, the Potency entry is “inactive”.

`Cc1ccc(C(C)C)c(O)c1`: the Potency entry is “inactive and 17.2 µM (active)”.

As for `Clc1ccccn1`, the Potency entry was “inactive”.

With `CC(C)=CCl`, the Potency is 34.8 µM (active) and inactive.

Take `C=CC[N+](C)(C)CC=C`: the Potency entry was “inactive”.

As for `O=c1[nH]cnc2[nH]ncc12`, the Potency result is “inactive”.

In the case of `CCO[Si](CCC#N)(OCC)OCC`, the Potency entry is “inactive”.

On to `CC(C)(C#N)c1cc(Cn2cncn2)cc(C(C)(C)C#N)c1`, for which the Potency result was “inactive”.

As for `OCc1ccccc1`, the Potency entry was “inactive”.

Regarding `NCCN1CCNCC1`, the Potency entry was “inactive”.

Regarding `COc1ccc(N)c(C)c1`, the “activity, negative = cytotoxicity” value is 5.85% (inactive).

On to `COC(=O)c1cccnc1`, for which the Potency entry is “inactive”.

`CC(C)CCCCCCCOC(=O)CCCCC(=O)OCCCCCCCC(C)C`: the Potency result was “inactive and 38.6 µM (active)”.

Take `CCNC(=S)NCC`: the Potency result was “inactive”.

For the compound `Cc1ccc([N+](=O)[O-])cc1S(=O)(=O)O`, the Potency result was “inactive”.

For `N[C@H](Cc1c[nH]c2ccccc12)C(=O)O`, the Potency result is “inactive”.

For the compound `CC(=O)CC(C)(C)O`, the Potency entry is “inactive”.

For `CCCCCCCC=O`, the Potency result was “inactive”.

Consider `C[Si]1(C)O[Si](C)(C)O[Si](C)(C)O[Si](C)(C)O1`, for which the Potency entry was “inactive”.

As for `O=C(O)c1ccc(S(=O)(=O)N(Cl)Cl)cc1`, the Potency is 43.5 µM (active).

As for `Brc1ccc(Br)c(Br)c1`, the “activity, negative = cytotoxicity” value is 2.78% [at 95 µM] (inactive).

These data come from PubChem BioAssay (Tox21).
